Assay outcomes as filed in PubChem BioAssay.
Hits are enriched below; roughly 7.3% of the tested compounds scored in any of these assays.
Tau fibril FP = tau fibrillization inhibition (FP). Potency, µM (series often up to 57.7 µM), without a hit: top-dose activity, negative = inhibition, most hits filed as inhibitors. P10636. K18 P301L tau heparin fibrillization, Alexa594 FP, 6 h. AID 1468. 280,000 tested, 0.39% active; note: nearly all actives have a fitted effect of over 55% in size
Target sequence (P10636 561-689 P618L limits assumed): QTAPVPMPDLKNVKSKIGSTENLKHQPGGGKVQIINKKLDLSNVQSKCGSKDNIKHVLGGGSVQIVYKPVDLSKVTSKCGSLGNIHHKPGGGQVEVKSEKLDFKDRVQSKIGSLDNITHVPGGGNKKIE
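Human tau K18 […] P301L fragment, 15 uM unlabeled plus 0.24 uM Alexa 594-labeled tau (final), with compound and 20 uM heparin in 100 mM sodium acetate pH 7; 6 hr at 37 C, then Alexa 594 FP read.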
RORgamma inh = ROR gamma (mouse) transcription inhibition | P51450 | Drosophila S2 Gal4-RORgamma UAS-luciferase reporter, 20 h | Potency, µM (series often up to 53.6 µM), for inactives: top-dose activity change, negative = inhibition, hits mostly inhibitors | 310,000 tested, 5.4% active | AID 2551; note: nearly all actives have a fitted effect of over 60% in size
Target sequence (P51450 whole entry, looked up, the tested form may be a part): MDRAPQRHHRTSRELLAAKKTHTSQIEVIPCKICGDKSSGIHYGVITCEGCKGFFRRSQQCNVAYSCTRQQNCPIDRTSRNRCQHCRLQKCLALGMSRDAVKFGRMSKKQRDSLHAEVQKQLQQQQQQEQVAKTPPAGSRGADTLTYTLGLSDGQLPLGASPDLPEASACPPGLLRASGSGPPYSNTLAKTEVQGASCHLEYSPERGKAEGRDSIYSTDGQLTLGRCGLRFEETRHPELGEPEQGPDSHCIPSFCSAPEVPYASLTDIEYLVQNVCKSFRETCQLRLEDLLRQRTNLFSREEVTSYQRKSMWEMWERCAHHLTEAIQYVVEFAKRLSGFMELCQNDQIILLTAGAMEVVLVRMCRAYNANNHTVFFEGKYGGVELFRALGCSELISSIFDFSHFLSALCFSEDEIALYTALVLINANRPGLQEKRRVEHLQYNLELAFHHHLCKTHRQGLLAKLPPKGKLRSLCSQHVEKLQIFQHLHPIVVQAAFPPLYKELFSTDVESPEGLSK
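Stably transfected Drosophila Schneider cells are the test system, with ROR gamma fused to Gal4 and luciferase under UAS control; luminescence is read after 20 hr of 700 uM copper sulfate induction at ambient temperature.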
Tau fibril ThT = blocks human tau fibril formation measured by thioflavin T; 270,000 tested, 2.1% active; AID 1460; recombinant tau K18 P301L, heparin-induced fibrillization, ThT fluorescence; Potency, µM (top dose mostly 57.4 µM), inactives show at the highest dose activity, negative = inhibition, actives largely listed as inhibitors; note: nearly all actives have a fitted effect of over 55% in size
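Aggregation was driven by heparin (20 uM final) acting on recombinant tau […] bearing P301L in 100 mM sodium acetate pH 7; fibrils were detected with Thioflavin T.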
Gal4-VP16 FLuc = counter-screen for ROR gamma inhibitors: Gal4-VP16 reporter; Potency, µM (titrated, usually from 53.6 µM), for the others: at the top dose activity, negative = inhibition, actives largely listed as inhibitors; AID 2546; 310,000 tested, 3.5% active; Drosophila S2 Gal4-VP16 UAS-luciferase, luminescence, 20 h;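 note: Gal4-VP16 expression switched on by copper sulfate through the metallothionein promoter; nearly all actives have a fitted effect of over 50% in size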
Tau fluor counter = counter-screen for tau fibril formation inhibitors | tau K18 P301L (four-repeat tau fragment) Alexa594 fluorescence, heparin fibrillization | Potency, µM (doses to about 57.7 µM), for inactives: top-dose activity change, negative = decrease | 280,000 tested, 0.93% active | AID 1463; note: nearly all actives have a fitted effect of over 55% in size
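Human K18 P301L tau (15 uM unlabeled plus 0.24 uM Alexa 594-labeled, final) in 100 mM sodium acetate pH 7 was mixed with compound and 20 uM heparin and incubated 6 hr at 37 C.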
Active calls of the source: *; u = inconclusive; x = no result given; [ ] = dose if it differs, or a comment. Calls come from the whole dose curve; as a rule, active = well fitted curve in the direction sought with a large enough effect; inconclusive = small, poorly fitted or top-dose-only effect, or another doubt; inactive = no such curve, though single readings can be large; an effect the other way counts as inactive or inconclusive. % is set by controls: 0 for no effect and ±100 for the full control effect; potency is the fitted concentration of half-maximal effect.

SMILES	Tau fibril FP	RORgamma inh	Tau fibril ThT	Gal4-VP16 FLuc	Tau fluor counter
COc1ccc(/C=N/NC(=S)Nc2ccccc2)cc1COc1ccc(F)cc1F	3%	0.63µM*	-8%	1µM*	-28%
CC(=O)NNc1nc(-c2ccccc2)c2cc(Br)ccc2n1	-10%	-25%	-1%	22%	0%
CCN(CC)S(=O)(=O)c1ccc(NC(=O)Nc2cccc(C(F)(F)F)c2)cc1	7.9µM*	u	-4%	u	u
C=CCNC(=S)NNC(=O)COc1ccc2cc(Br)ccc2c1	-5%	3.2µM*	-17%	u	-18%
C=CCN(CC=C)S(=O)(=O)c1ccc(NC(=S)NC(=O)C2CC2)cc1	x	11µM*	x	u	x
CC(C)c1ccc(C(C)NC(=S)NC2CCCCC2)cc1 (configuration not stated)	x	1.4µM*	x	2.8µM*	x
Cn1ccnc1C(=O)c1ccc(NN)c([N+](=O)[O-])c1	-2%	-42%	22µM*	-11%	u
CCCn1c(=O)c(C(=O)Nc2cccc(C)c2)c(O)c2ccccc21	x	u	x	13µM*	x
CCc1ccccc1NC(=S)N1N=CCC1c1ccccc1 (configuration not stated)	0%	3.2µM*	-3%	7.9µM*	-2%
O=C(Cc1ccccc1)Nc1cccc([N+](=O)[O-])c1	3%	16%	-5%	-14%	-10%
NC(=O)CC(NC(=O)c1ccccc1)c1ccc(NCCc2ccc(Cl)cc2)c([N+](=O)[O-])c1 (configuration not stated)	-12%	3%	13µM*	-2%	u
Cn1cc(C(=O)c2ccc(Cl)cc2Cl)cc1C(=O)N/N=C(\N)COc1cccc(C(F)(F)F)c1	2%	2.2µM*	-16%	2µM*	-26%
Cc1ccc(O)c(NC(=S)NC(=O)c2ccccc2Cl)c1	8%	3.5µM*	u	13µM*	-30%
N/C(=N/O)c1nc(N2CCCC2)nc(N(c2ccccc2)c2ccccc2)n1	3%	8.9µM*	-27%	15%[0.365 µM]	-9%
CCCCC[C@H](O)/C=C/C=C/C=C/[C@H](O)C/C=C\CCCC(=O)O	7%	7%	-6%	0%	-1%
COc1ccc2c(c1)C(=O)[C@@H](OC(=O)NCc1ccco1)[C@H](c1ccc(OC)c(Br)c1)O2	2%	0%	-12%	2%	-10%
CSc1ccccc1NC(=O)C1=CC(c2cccs2)=NS(=O)(=O)N1C	x	-28%	x	-7%	x
O=C(NC(=S)Nc1ccc(N2CCOCC2)cc1)c1ccccc1	5%	8.9µM*	u	u	u
Cc1nn2c(-c3ccco3)ccnc2c1-c1ccc(Cl)cc1	u	x	u	x	-15%
Cn1c(/C(C#N)=C(\O)c2ccc(Cl)s2)nc2ccccc21	x	2µM*	x	4.5µM*	x
COc1ccc(CCNC(=O)c2cc3c(=O)oc4ccc(C)cc4c3s2)cc1OC	-13%	x	-18%	x	-18%
COc1ccc(CNC(=O)Cn2c(SCC(=O)Nc3ccc(C)c(C)c3)nc3ccccc32)cc1	-5%	x	0%	x	-8%
CC1=NN(c2cccc(C(=O)O)c2)C(=O)/C1=C\C=C/c1ccccc1	u	1.1µM*	7.1µM*	3.5µM*	u
Cn1c(CNC(=O)c2ccc3c(c2)OCO3)nnc1SCC(=O)Nc1ccc(F)cc1F	x	-17%	x	-4%	x
CCn1cc(C(=O)NC(C)C23CC4CC(CC(C4)C2)C3)cn1 (configuration not stated)	1%	-4%	-4%	-9%	-5%
SMILES	Tau fibril FP	RORgamma inh	Tau fibril ThT	Gal4-VP16 FLuc	Tau fluor counter
CCNC(=S)NNc1nncc2ccccc12	-2%	0.5µM*	-6%	3.2µM*	-3%
CCOc1ccc(-c2ncncc2-c2ccc(OC)c(OC)c2)c(O)c1	x	-19%	x	-14%	x
Cc1noc(Cn2c(=O)c3ccccc3n(CC(=O)Nc3cc(Cl)ccc3C)c2=O)n1	-2%	x	8%	x	-12%
Cc1nc2sccn2c1-c1nc(-c2cc3ccccc3o2)cs1	-4%	u	u	7%	-16%
CCOC(=O)c1noc2ncnc(N3CCN(c4ccccc4OC)CC3)c12	-2%	x	-18%	x	-19%
COC(=O)C(C(=O)OC)C1O[C@@]23COCCC2(C)C3c2ccccc21 (some centres not stated)	4%[11.6 µM]	22%[10 µM]	-20%[11.5 µM]	-3%[10 µM]	-22%[11.6 µM]
CC[n+]1c(/C=C/Nc2ccccc2)sc2ccccc21	1%	23%	u	-26%	28µM*[fluorescent]
c1ccc(CN2c3ccccc3-c3nc4ccccc4n3C2c2ccccn2)cc1 (configuration not stated)	1%	16µM*	u	-29%	-19%
COC(=O)Nc1ccc(S(=O)(=O)Nc2cccc3ccccc23)cc1	-6%	u	4%	18µM*	-20%
CSCCC(NS(=O)(=O)c1ccc2c(c1)oc(=O)n2C)C(=O)N1CCN(c2cc(Cl)ccc2C)CC1 (configuration not stated)	5%	x	-16%	x	-16%
Cn1cc(-c2cc3n(n2)CCC(=O)N3CCCC(=O)NCc2ccccc2)c2ccccc21	u	x	-13%	x	-19%
O=C(Nc1nnc(-c2cccs2)o1)c1ccco1	-6%	2.5µM*	-12%	6.3µM*	-10%
COc1cccc(CNCCSc2nnnn2C)c1OCc1ccc(F)cc1	-4%	x	-17%	x	-22%
O=C(COc1ccccc1[N+](=O)[O-])N/N=C/c1cccs1	9%	-43%	-11%	16%	3%
CCC(C)NC(=S)NNC(=O)c1ccncc1 (configuration not stated)	-5%	3.2µM*	2%	13µM*	-5%
COc1ccc(NC2=C(c3ccccc3)C(=O)c3ccccc32)cc1Cl	-7%	x	-18%	x	u
O=C1CCCCc2sc(Br)c([N+](=O)[O-])c2N1	3%	11µM*	u	u	-18%
CCCC[C@@H]1C[C@H]1C(NC(=O)c1ccco1)c1ccccc1C(F)(F)F (some centres not stated)	4%	29%	-5%	-13%	-8%
Oc1[nH]c2ccccc2c1N=Nc1ccc(F)cc1	2%	u	2µM*	0%	-28%
O=C(/C=C/c1ccco1)Nc1scc(-c2ccccc2)c1C(=O)O	-3%	10µM*	-12%	u	-4%
Cc1ccc2nc(NC(=O)C3CCN(S(=O)(=O)c4cc([N+](=O)[O-])ccc4Cl)CC3)sc2c1	6%	-27%	u	u	u
CC[C@@H](c1ccccc1)n1c(=O)n2n(c1=O)[C@H]1[C@H](O)[C@H]3O[C@H]3C(=O)[C@H]1CC2	-5%[11.6 µM]	3%[10 µM]	-12%[11.5 µM]	-4%[10 µM]	-4%[11.6 µM]
O=C(Nc1ccc(N2CCN(C(=O)c3cccs3)CC2)cc1)c1ccc(F)cc1	x	21%	x	4%	x
COc1cc(/C=C2\SC(=S)N(NS(=O)(=O)c3ccc(C)cc3)C2=O)ccc1O	6%	-20%	10µM*	3%	-16%
